# “And” between values parts separate entries of the source, which are not always exact repeats. Identical values can stand only once. Among all 400,000 compounds or so, about 2,200 (0.55%) were called active. A call without a number means that no potency is given here. Inconclusive results (about 1%) are left out. This is one part of a sample in which actives are shown more often than they occur. The call rests on the fitted dose curve; in most records, active means well fitted inhibition curve with a large enough effect; inconclusive means small, poorly fitted or top-dose-only effect, or another doubt; inactive means no such curve, though single readings can be large or run the other way. Positions of bridges follow the written chain, without caps; N, C: chain ends. Residues, ends and D or L forms follow the SMILES beside them.
# Molecular target: DNA polymerase kappa (Homo sapiens) (UniProt Q9UBT6)
# Experiment: qHTS for Inhibitors of Polymerase Kappa
# Settings: purified Pol kappa, fluorescent DNA synthesis assay, 10 min; series mostly up to 107 µM
# In short: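 Enzyme at 10 nM met test compounds for 15 min at room temperature. Substrate addition (50 nM final) began the reaction, which was monitored by fluorescence at 0 and 10 min.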
# Potency means the concentration at half of the fitted maximal effect.
# Chain of DNA polymerase kappa (Homo sapiens) (Q9UBT6 whole entry, looked up): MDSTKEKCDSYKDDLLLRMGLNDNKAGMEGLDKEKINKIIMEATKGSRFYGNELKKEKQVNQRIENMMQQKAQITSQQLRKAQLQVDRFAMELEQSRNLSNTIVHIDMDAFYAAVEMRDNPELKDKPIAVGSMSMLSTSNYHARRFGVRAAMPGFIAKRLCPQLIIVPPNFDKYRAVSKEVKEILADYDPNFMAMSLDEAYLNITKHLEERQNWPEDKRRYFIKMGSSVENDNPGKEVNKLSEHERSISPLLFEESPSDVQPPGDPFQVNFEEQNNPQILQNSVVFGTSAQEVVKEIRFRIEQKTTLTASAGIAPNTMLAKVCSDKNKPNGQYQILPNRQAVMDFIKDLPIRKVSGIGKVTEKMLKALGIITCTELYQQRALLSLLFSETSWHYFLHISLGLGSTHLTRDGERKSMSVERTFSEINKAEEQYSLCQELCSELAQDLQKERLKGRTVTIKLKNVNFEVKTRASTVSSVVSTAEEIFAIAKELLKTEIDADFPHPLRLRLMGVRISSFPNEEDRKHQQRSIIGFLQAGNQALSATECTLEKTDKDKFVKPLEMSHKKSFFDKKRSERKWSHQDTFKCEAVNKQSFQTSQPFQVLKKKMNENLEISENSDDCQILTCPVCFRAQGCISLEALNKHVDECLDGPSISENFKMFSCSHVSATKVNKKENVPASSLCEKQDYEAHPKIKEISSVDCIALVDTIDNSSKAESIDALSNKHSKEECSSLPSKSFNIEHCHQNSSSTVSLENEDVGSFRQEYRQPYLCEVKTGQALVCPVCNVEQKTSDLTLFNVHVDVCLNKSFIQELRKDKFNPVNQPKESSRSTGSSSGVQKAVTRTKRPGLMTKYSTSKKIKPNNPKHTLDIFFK
Compound,Potency,"activity, negative = inhibition"
C[C@@H](O)[C@@H]1NC(=O)[C@H](CCCCN)NC(=O)[C@H](Cc2c[nH]c3ccccc23)NC(=O)[C@H](Cc2ccccc2)NC(=O)[C@H](Cc2ccccc2)NC(=O)[C@H](CC(N)=O)NC(=O)[C@H](CCCCN)NC(=O)[C@@H](NC(=O)[C@@H]2CCCN2)CSSC[C@@H](C(=O)N[C@@H](CCCCN)C(=O)O)NC(=O)[C@H](CO)NC(=O)[C@H](CO)NC(=O)[C@H](Cc2ccccc2)NC1=O (H-PCKNFFWKTFSSCK-OH; disulfide 2-13),inactive,
Oc1ccc2c(c1)OCC1c3cc4c(cc3OC21)OCO4 (configuration not stated),inactive,
COc1ccc(Oc2ncc3nc(C)c(=O)n(-c4ccccc4)c3n2)cc1,inactive,
COc1ccc(Cl)cc1NC(=O)CCC(=O)c1ccc(C)cc1,inactive,
Cc1noc2ncnc(NCc3ccccc3Cl)c12,inactive,
CC(C)=CCC/C(C)=C/CC/C(C)=C/CC/C(C)=C/CO,inactive,
C=C1C=C(C(F)F)n2ncc(C(=O)NCCc3ccccc3OC)c2N1,inactive,
COc1ccccc1CNc1ncncc1-c1cccc(NS(C)(=O)=O)c1,inactive,
COCCNc1ccnc(-c2cccc(NS(C)(=O)=O)c2)n1,inactive,
CCOC(=O)CSC1=Nc2ccccc2C2=NC(CCC(=O)NCc3ccc(F)cc3)C(=O)N12 (configuration not stated),inactive,
COCCn1c(SCC(=O)N2CCCCCC2)nc2c(c1=O)SCC2,inactive,
CC1C(O)CC2C(C(=O)O)=CO[C@@H](O[C@H]3OC(CO)C(O)C(O)C3O)C21 (some centres not stated),,-7.49% [at 60.1 µM] (inactive)
N#Cc1ccccc1-c1ccc2ncnc(NCc3cccnc3)c2c1,inactive,
O=c1ccc2c(-c3ccccc3S(=O)(=O)O)c3ccc(O)c(O)c3oc-2c1O,0.708 µM (active),
O=C1CSC(=S)N1/N=C/c1ccc(O)c([N+](=O)[O-])c1,28.2 µM (active),
CCCCC/C=C\CC1OC1CCCCCCCC(=O)O (configuration not stated),,-0.735% [at 19.4 µM] (inactive)
O=C(c1ccc(NS(=O)(=O)c2ccc3[nH]c(=O)[nH]c3c2)cc1)N1CCCCC1,inactive,
O=[N+]([O-])c1cc(-c2nc(-c3ccccc3)no2)ccc1NCc1ccco1,inactive,
Cc1ccc(Cc2cnc(N)s2)o1,15.8 µM (active),
O=C(Nc1ccc2nc(SCCOc3ccccc3)sc2c1)c1ccco1,inactive,
COc1cccc(Cn2c(=O)c(CCc3ccccc3)nc3cnc(N(C)C)nc32)c1,inactive,
Cc1nc2cnc(N3CCN(C)CC3)nc2n(C[C@H]2CCCO2)c1=O,inactive,
COc1ccc(-c2cc(C(=O)NCc3cc(OC)c(OC)c(OC)c3)[nH]n2)cc1,inactive,
C=C[C@](C)(O)CCC1C(=C)CCC2[C@@](C)(CO)CCC[C@@]12C (some centres not stated),,-3.85% [at 60.1 µM] (inactive)
C=CC1=C(C(=O)O)N2C(=O)[C@@H](NC(=O)/C(=N\OCC(=O)O)c3csc(N)n3)[C@H]2SC1,50.1 µM (active),
N#Cc1c(N2CCCCC2)nc(N)c2c(N)nc(SCC(=O)O)cc12,39.8 µM (active),

Compound,Potency,"activity, negative = inhibition"
COc1ccccc1-n1c(=S)[nH]c2c(sc(=S)n2-c2ccc(C)cc2C)c1=O,inactive,
CC(=O)OCC(=O)[C@@]1(O)CCC2C3CCC4=CC(=O)CC[C@@]4(C)[C@]3(F)C(O)C[C@]21C (some centres not stated),,-6.54% [at 60.1 µM] (inactive)
CN(CCOc1ccccc1)C(=O)c1cc(-c2ccco2)nc2ccccc12,79.4 µM (active),
C=COC(=O)N1CCN(/[N+]([O-])=N/Oc2ccc([N+](=O)[O-])cc2[N+](=O)[O-])CC1,inactive,
CN(C)c1ccc(/C=C/c2c3ccccc3nc3ccccc23)cc1,inactive,
CC(C)C(N)C(=O)OCCOCn1cnc2c(=O)[nH]c(N)nc21 (configuration not stated),inactive,
COc1ccccc1-c1cc(NCc2cccs2)ncn1,inactive,
Cc1nn2c3cc(N4CCOCC4)ccc3nc2c2ccccc12,inactive,
COc1ccccc1OCCOc1ccc(/C=C2\C(=N)N3N=C(C)SC3=NC2=O)cc1,inactive,
Cc1csc(NCC(=O)c2c[nH]c3ccccc23)n1,inactive,
Cn1cccc1C(=O)N1CCC2(CC1)CN(c1cccc(-c3ccccc3)c1)C2,inactive,
Nc1nc2nc(Cl)[nH]c2c(=O)[nH]1,inactive,
CCN(Cc1ccncc1)C(=O)[C@@H](CO)c1ccccc1,,-2.15% [at 12 µM] (inactive) and -8.7% [at 19.4 µM] (inactive)
Cc1ccc(/C([O-])=C(/C(=S)NCc2ccco2)[n+]2ccccc2)cc1[N+](=O)[O-],25.1 µM (active),
CC(=O)CC(c1ccccc1)C1C(=O)Oc2ccccc2C1=O (configuration not stated),,-4.26% [at 60.1 µM] (inactive)
COc1ccccc1CNc1ncncc1-c1cccnc1,inactive,
OCCC(O)CO (configuration not stated),inactive,
CC[C@]1([C@H]2O[C@@H]([C@@H]3O[C@](O)(CO)[C@@H](C)C[C@H]3C)C[C@H]2C)CC[C@@H]([C@]2(C)CC[C@@]3(C[C@@H](O)[C@@H](C)[C@@H]([C@H](C)[C@H](OC)[C@H](C)C(=O)O)O3)O2)O1,,-5.79% [at 19.4 µM] (inactive)
Cc1nc(SCC(=O)N2CCN(c3ccccc3)CC2)[nH]c(=O)c1C,inactive,
O=C(Nc1nc(-c2ccco2)c(-c2ccco2)s1)c1ccco1,79.4 µM (active),
COc1ccccc1CNc1ncnc2ccc(-c3ccc4c(c3)OCO4)cc12,inactive,
Cc1ccc(Cl)cc1NC(=O)CCS(=O)(=O)c1ccc(Br)s1,inactive,
CC[C@H](C)[C@H](NC(=O)[C@@H](N)CCC(=O)O)C(=O)N[C@@H](CC(C)C)C(=O)N[C@@H](CC(=O)O)C(=O)N[C@H](C(=O)N1CCC[C@H]1C(=O)N[C@@H](CO)C(=O)N[C@H](C(=O)O)[C@@H](C)O)C(C)C,inactive,
Cc1ccc(C)c(Nc2nnc(-c3ccc(C)c(S(=O)(=O)N4CCCCC4)c3)c3ccccc23)c1,79.4 µM (active),
Fc1ccc(Cl)cc1-c1nc(Nc2ccncc2)c2nccnc2n1,inactive,
CC(C)(C)c1ccc(C(=O)C[n+]2cccc3cc(Cl)ccc32)cc1,inactive,

# Source: PubChem BioAssay AID588579 (National Center for Advancing Translational Sciences (NCATS), 2011)
